# Results: the supplement of paper PMC8728848
# This excerpt belongs to a sample that is enriched for the strongest signals.
# What was measured:
# Test in all cases: glycan array binding signal (z-score within array); higher = stronger binding
# Conditions in all cases: glycan notation: IUPAC condensed, linker removed
# GalNAc6S(b1-4)GlcNAc = biological target: GalNAc6S(b1-4)GlcNAc
# In short: (§1)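 The Consortium for Functional Glycomics database supplied 3228 glycan arrays, of which those lacking an available protein sequence were dropped. The binding signal, a within-array Z-score, was averaged across arrays of the same protein sequence and across linkers. Negative scores can be read as non-binding.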
# Glc(b1-4)Glc = biological target: Glc(b1-4)Glc
# In short: as §1
# [1] = biological target: GlcNAc(b1-3)Gal(b1-3)GalNAc
# In short: as §1
# GlcNAc(b1-3)Gal(b1-4)Glc = biological target: GlcNAc(b1-3)Gal(b1-4)Glc
# In short: as §1
# [2] = biological target: GlcNAc(b1-3)Gal(b1-4)GlcNAc(b1-2)[GlcNAc(b1-3)Gal(b1-4)GlcNAc(b1-6)]Man(a1-6)[GlcNAc(b1-3)Gal(b1-4)GlcNAc(b1-2)Man(a1-3)]Man(b1-4)GlcNAc(b1-4)GlcNAc
# In short: as §1
# [3] = biological target: GlcNAc(b1-3)Gal(b1-4)GlcNAc(b1-3)Gal(b1-4)GlcNAc
# In short: as §1
# [4] = biological target: GlcNAc(b1-4)GlcNAc(b1-4)GlcNAc(b1-4)GlcNAc(b1-4)GlcNAc(b1-4)GlcNAc
# In short: as §1
# [5] = biological target: GlcNAc6S(b1-3)Gal(b1-4)GlcNAc
# In short: as §1
# [6] = biological target: Neu5Ac(a2-3)Gal(b1-3)GalNAc
# In short: as §1
# [7] = biological target: Neu5Ac(a2-3)Gal(b1-3)GlcNAc(b1-2)Man(a1-3)[GlcNAc(b1-4)][Neu5Ac(a2-3)Gal(b1-3)GlcNAc(b1-2)Man(a1-6)]Man(b1-4)GlcNAc(b1-4)GlcNAc
# In short: as §1
# [8] = biological target: Neu5Ac(a2-3)Gal(b1-4)GlcNAc(b1-2)[Neu5Ac(a2-3)Gal(b1-4)GlcNAc(b1-4)]Man(a1-3)[GlcNAc(b1-4)][Neu5Ac(a2-3)Gal(b1-4)GlcNAc(b1-2)[Neu5Ac(a2-3)Gal(b1-4)GlcNAc(b1-6)]Man(a1-6)]Man(b1-4)GlcNAc(b1-4)GlcNAc
# In short: as §1
# [9] = biological target: Neu5Ac(a2-3)Gal(b1-4)GlcNAc(b1-3)Gal(b1-4)GlcNAc(b1-2)Man(a1-3)[Neu5Ac(a2-3)Gal(b1-4)GlcNAc(b1-3)Gal(b1-4)GlcNAc(b1-2)Man(a1-6)]Man(b1-4)GlcNAc(b1-4)GlcNAc
# In short: as §1
# [10] = biological target: Neu5Ac(a2-3)Gal(b1-4)GlcNAc(b1-3)Gal(b1-4)[Fuc(a1-3)]GlcNAc
# In short: as §1
# [11] = biological target: Neu5Ac(a2-3)Gal(b1-4)[Fuc(a1-3)]GlcNAc(b1-2)Man
# In short: as §1
# [12] = biological target: Neu5Ac(a2-3)Gal(b1-4)[Fuc(a1-3)]GlcNAc(b1-3)GalNAc
# In short: as §1
# [13] = biological target: Neu5Ac(a2-3)Gal6S(b1-4)[Fuc(a1-3)]GlcNAc
# In short: as §1
# [14] = biological target: Neu5Ac(a2-3)[GalNAc(b1-4)]Gal(b1-4)GlcNAc(b1-3)GalNAc
# In short: as §1
# [15] = biological target: Neu5Ac(a2-6)Gal(b1-4)GlcNAc(b1-2)Man
# In short: as §1
# [16] = biological target: Neu5Ac(a2-6)Gal(b1-4)GlcNAc(b1-2)Man(a1-6)[GlcNAc(b1-2)Man(a1-3)]Man(b1-4)GlcNAc(b1-4)GlcNAc
# In short: as §1
# [17] = biological target: Neu5Ac(a2-6)Gal(b1-4)GlcNAc(b1-2)[Neu5Ac(a2-6)Gal(b1-4)GlcNAc(b1-4)]Man(a1-3)[GlcNAc(b1-4)][Neu5Ac(a2-6)Gal(b1-4)GlcNAc(b1-2)[Neu5Ac(a2-6)Gal(b1-4)GlcNAc(b1-6)]Man(a1-6)]Man(b1-4)GlcNAc(b1-4)GlcNAc
# In short: as §1
# [18] = biological target: Neu5Ac(a2-6)Gal(b1-4)GlcNAc(b1-2)[Neu5Ac(a2-6)Gal(b1-4)GlcNAc(b1-6)]Man(a1-6)[Neu5Ac(a2-6)Gal(b1-4)GlcNAc(b1-2)Man(a1-3)][GlcNAc(b1-4)]Man(b1-4)GlcNAc(b1-4)GlcNAc
# In short: as §1
# [19] = biological target: Neu5Ac(a2-6)Gal(b1-4)GlcNAc(b1-3)Gal(b1-4)GlcNAc(b1-3)Gal(b1-4)GlcNAc(b1-2)Man(a1-3)[Neu5Ac(a2-6)Gal(b1-4)GlcNAc(b1-3)Gal(b1-4)GlcNAc(b1-3)Gal(b1-4)GlcNAc(b1-2)Man(a1-6)]GalNAc
# In short: as §1
# [20] = biological target: Neu5Ac(a2-8)Neu5Ac(a2-3)[GalNAc(b1-4)]Gal(b1-4)Glc
# In short: as §1
# [21] = biological target: Neu5Ac(a2-8)Neu5Ac(a2-8)Neu5Ac(a2-3)Gal(b1-4)Glc
# In short: as §1
# [22] = biological target: Neu5Ac(a2-8)Neu5Ac(a2-8)Neu5Ac(a2-8)Neu5Ac(a2-3)[GalNAc(b1-4)]Gal(b1-4)Glc
# In short: as §1
# [23] = biological target: Neu5Ac(a2-8)Neu5Gc(a2-3)Gal(b1-4)GlcNAc
# In short: as §1
# Neu5Ac(b2-6)GalNAc = biological target: Neu5Ac(b2-6)GalNAc
# In short: as §1
# Neu5Gc(a2-6)GalNAc = biological target: Neu5Gc(a2-6)GalNAc
# In short: as §1
binder,measurement,setting,value
PX9896A-bth-573-26-573 (Bacteroides thetaiotaomicron) (protein) ETNNLKTKEDMYKYFGTSKSMLTHVYSYMPQGYQLFATSGGIFTEDRYSMRDCASDDGEFGAYADNIQNTNNGNWSPIKTYDDSWTLYRGIRAANSFIAEIAQVDFTRYEHDGQYTNWMKQLKYFPYEARVLRAHYFFELARRYGDIAMPLEVLTEEEANTIGKTPFSEVISFIVSECDDAANNLPDSYVNEPGAEIGRVTKGFAMAVKSKALLYAASKLHNPSMDTELWKKSAKAAIDIINTGLYSLDPQESANNLDSKEVVLMRINGDDSDFEMFNLPLRMTAGTRTSSLIPYSNYPSQNLVDAFETVNGYKVTLENTGWVCEDPAFDPQSPYENRDKRFYRAILANGMSFKDYTIETFKGGADDGIVSQGGSPTGYFLRKYIQEATSFEPGKEAVSKHHWVIYRYAETLLTYAESMVNAFNDVNYTDETYKYSALWAINEVRKNADMPLIPSMGKDEFMERLYNEWRVEFAFEDHRFWDVRRWKIADTTQRELYGVKIEKQADGTFNFYKNLYETRNWRDCMYLYPIPQSELYKNTNLNPQNTGW,glycan array binding signal (z-score),GalNAc6S(b1-4)GlcNAc,-0.663
same,glycan array binding signal (z-score),Glc(b1-4)Glc,0.069
same,glycan array binding signal (z-score),[1],-0.077
same,glycan array binding signal (z-score),GlcNAc(b1-3)Gal(b1-4)Glc,0.621
same,glycan array binding signal (z-score),[2],0.497
same,glycan array binding signal (z-score),[3],-0.759
same,glycan array binding signal (z-score),[4],-0.604
same,glycan array binding signal (z-score),[5],0.875
same,glycan array binding signal (z-score),[6],-0.359
same,glycan array binding signal (z-score),[7],-0.678
same,glycan array binding signal (z-score),[8],-0.635
same,glycan array binding signal (z-score),[9],-0.638
same,glycan array binding signal (z-score),[10],-0.535
same,glycan array binding signal (z-score),[11],-0.204
same,glycan array binding signal (z-score),[12],4.79
same,glycan array binding signal (z-score),[13],-0.756
same,glycan array binding signal (z-score),[14],-0.496
same,glycan array binding signal (z-score),[15],-0.386
same,glycan array binding signal (z-score),[16],-0.598
same,glycan array binding signal (z-score),[17],-0.093
same,glycan array binding signal (z-score),[18],-0.82
same,glycan array binding signal (z-score),[19],1.34
same,glycan array binding signal (z-score),[20],-0.414
same,glycan array binding signal (z-score),[21],-0.639
same,glycan array binding signal (z-score),[22],0.475
same,glycan array binding signal (z-score),[23],13.3
same,glycan array binding signal (z-score),Neu5Ac(b2-6)GalNAc,-0.726
same,glycan array binding signal (z-score),Neu5Gc(a2-6)GalNAc,-0.244
